A word on the AC50: it is the concentration at which the activity in the assay is half-maximal.

Drawing on PubChem BioAssay (EPA / NIEHS), this text covers outcome and AC50 for four compounds.

Active and inactive are the calls of the source. The calls were made as follows: active = hit-call score of the fitted dose curve at least 0.9, where 1 is the maximum; inactive = score below 0.9.

What all share (conditions): mRNA level, 48 h; actives raise or lower the signal
Read-out in assay [1]: Protein phosphatase 2A (PPP2R4), PTPA (gene 5524)
The assay is described as follows: LTEA_HepaRG_PPP2R4: Life Technologies and Expression Analysis (LTEA) Assay for Protein phosphatase 2A (PPP2R4) using HepaRG (AID 2283522). The gist of the method: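 Using HepaRG cultures maintained in 0.5% DMSO, chemicals are tested 48 h at up to 100 uM in duplicate. Induction or suppression of PPP2R4 mRNA, measured by qRT-PCR, is fitted bidirectionally against the vehicle baseline.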

Read-out in assay [2]: Phosphatase and tensin (PTEN), PTEN (gene 5728)
Nature of the assay: LTEA_HepaRG_PTEN: Life Technologies and Expression Analysis (LTEA) Assay for Phosphatase and tensin (PTEN) using HepaRG (AID 2283523). The gist of the method:
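Read-out: TaqMan qRT-PCR of PTEN transcript, normalized to three housekeeping genes, fitted in both directions against 0.5% DMSO. Differentiated human HepaRG cultures received chemicals for 48 h, eight-point half-log series topping at 100 uM.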

Read-out in assay [3]: solute carrier (SLC22A1), SLC22A1 (gene 6580)
Nature of the assay: LTEA_HepaRG_SLC22A1: Life Technologies and Expression Analysis (LTEA) Assay for solute carrier (SLC22A1) using HepaRG (AID 2283524). The method in brief: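 Transcript level of SLC22A1 quantified by qRT-PCR (normalized to three housekeeping genes) after 48 h chemical exposure of HepaRG cells, eight concentrations up to 100 µM, half-log steps, 0.5% DMSO vehicle. Gain or loss relative to DMSO fitted bidirectionally.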

Read-out in assay [4]: Pyruvate Dehydrogenase Kinase 4 (PDK4), PDK4 (gene 5166)
Nature of the assay: LTEA_HepaRG_PDK4: Life Technologies and Expression Analysis (LTEA) Assay for Pyruvate Dehydrogenase Kinase 4 (PDK4) using HepaRG (AID 2283525). The method in brief: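 Readout is qRT-PCR of PDK4 transcript, normalized to three housekeeping genes, with bidirectional fitting against 0.5% DMSO vehicle. Differentiated HepaRG cells were treated 48 h in serum-free induction medium, duplicate wells, eight-point half-log series topping at 100 uM.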

Read-out in assay [5]: NAD(P)H dehydrogenase [quinone] 1 (NQO1), NQO1 (gene 1728)
Nature of the assay: LTEA_HepaRG_NQO1: Life Technologies and Expression Analysis (LTEA) Assay for NAD(P)H dehydrogenase [quinone] 1 (NQO1) using HepaRG (AID 2283526). The method in brief: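 In this assay, gene expression is read by qRT-PCR after 48 h exposure of HepaRG cells to eight concentrations (max 100 uM, half-log) in 0.5% DMSO. Each chemical runs in duplicate, and activity is scored relative to vehicle.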

Read-out in assay [6]: Nuclear factor erythroid 2-related factor 2 (Homo sapiens) (UniProt Q16236)
Nature of the assay: LTEA_HepaRG_NFE2L2: Life Technologies and Expression Analysis (LTEA) Assay for Nuclear factor erythroid 2-related factor 2 (NFE2L2) Transcription Factor using HepaRG (AID 2283527).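 Also: TaqMan qRT-PCR transcript level normalised to ACTB GAPDH and POLR2A housekeeping genes.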 The method in brief:
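NFE2L2 transcript level was read by qRT-PCR (housekeeping ACTB/GAPDH/POLR2A normalisation) after 48 h chemical treatment of HepaRG in serum-free induction medium. Duplicate 8-point half-log curves, top 100 uM, 0.5% DMSO vehicle; up- or down-regulation fitted against vehicle.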

Read-out in assay [7]: succinate dehydrogenase complex iron sulfur subunit B (SDHB), SDHB (gene 6390)
Nature of the assay: LTEA_HepaRG_SDHB: Life Technologies and Expression Analysis (LTEA) Assay for succinate dehydrogenase complex iron sulfur subunit B (SDHB) using HepaRG (AID 2283528). The gist of the method: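 HepaRG cells (~100,000/well, plated 48 h) exposed in duplicate for 48 h in serum-free induction medium to 8-point half-log series from 100 uM in 0.5% DMSO; mRNA by qRT-PCR normalised to ACTB, GAPDH, POLR2A; bidirectional fit versus DMSO.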

Read-out in assay [8]: Signal transducer and activator of transcription 3 (Homo sapiens) (UniProt P40763)
Nature of the assay: LTEA_HepaRG_STAT3: Life Technologies and Expression Analysis (LTEA) Assay for Signal transducer and activator of transcription (STAT3) using HepaRG (AID 2283529). The method in brief:
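STAT3 transcript quantified by qRT-PCR against three housekeeping genes (ACTB, GAPDH, POLR2A), fitted both directions relative to DMSO. HepaRG cultures exposed 48 h to eight half-log concentrations, top 100 uM, 0.5% DMSO, serum-free induction medium.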

Read-out in assay [9]: solute carrier (SLCO1B1), SLCO1B1 (gene 10599)
The assay is described as follows: LTEA_HepaRG_SLCO1B1: Life Technologies and Expression Analysis (LTEA) Assay for solute carrier (SLCO1B1) using HepaRG (AID 2283530). The method in brief:
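SLCO1B1 transcript levels were quantified by TaqMan qRT-PCR using three housekeeping genes for normalization. This followed 48 h chemical exposure (100 uM top, half-log, 8 points, 0.5% DMSO) of HepaRG liver cells, with gain or loss fitted relative to DMSO.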

Read-out in assay [10]: sulfotransferase 2A1 (SULT2A1), SULT2A1 (gene 6822)
Nature of the assay: LTEA_HepaRG_SULT2A1: Life Technologies and Expression Analysis (LTEA) Assay for sulfotransferase 2A1 (SULT2A1) using HepaRG (AID 2283531). The method in brief: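 Expression change of SULT2A1, by qRT-PCR with three housekeeping-gene normalization, was scored bidirectionally versus DMSO. Cells: differentiated HepaRG, dosed in duplicate for 48 h across 8 points, highest 100 µM, half-log dilution, 0.5% DMSO.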

Read-out in assay [11]: Transforming Growth Factor (TGFA), TGFA (gene 7039)
The assay is described as follows: LTEA_HepaRG_TGFA: Life Technologies and Expression Analysis (LTEA) Assay for Transforming Growth Factor (TGFA) using HepaRG (AID 2283532). The method in brief:
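TGFA transcript quantified by qRT-PCR (Fluidigm arrays) against three housekeeping genes, after 48 hours chemical treatment of HepaRG cells. Top concentration 100 uM with half-log dilutions, 8 points, duplicates, 0.5% DMSO.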

Read-out in assay [12]: Transforming Growth Factor (TGFB1), TGFB1 (gene 7040)
Nature of the assay: LTEA_HepaRG_TGFB1: Life Technologies and Expression Analysis (LTEA) Assay for Transforming Growth Factor (TGFB1) Transporter using HepaRG (AID 2283533). The gist of the method: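 TGFB1 transcript measured by qRT-PCR with normalisation to three housekeeping genes (ACTB, GAPDH, POLR2A); human HepaRG line treated in duplicate for 48 hr with an 8-point series topping at 100 uM, 0.5% DMSO vehicle, bidirectionally fitted.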

Read-out in a further assay: TIMP1, TIMP1 (gene 7076)
The assay is described as follows: LTEA_HepaRG_TIMP1: Life Technologies and Expression Analysis (LTEA) Assay for TIMP1 using HepaRG (AID 2283534). The gist of the method: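 Bidirectional change in TIMP1 transcript versus 0.5% DMSO, measured by TaqMan qRT-PCR with three housekeeping genes for normalization. HepaRG human liver cells dosed 48 h in duplicate, top concentration 100 uM with half-log dilutions.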

Read-out in assay [13]: Tumor necrosis factor receptor 1 (TNFRSF1A), TNFRSF1A (gene 7132)
Nature of the assay: LTEA_HepaRG_TNFRSF1A: Life Technologies and Expression Analysis (LTEA) Assay for Tumor necrosis factor receptor 1 (TNFRSF1A) using HepaRG (AID 2283535). The gist of the method: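 mRNA measured by qRT-PCR (TaqMan, Fluidigm arrays) against ACTB/GAPDH/POLR2A housekeepers after 48 h chemical exposure of HepaRG cells. Top concentration 100 uM, half-log 8-point series, duplicates; vehicle 0.5% DMSO, both fit directions.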

Read-out in assay [14]: Thyroid Hormone Responsive (THRSP), THRSP (gene 7069)
Nature of the assay: LTEA_HepaRG_THRSP: Life Technologies and Expression Analysis (LTEA) Assay for Thyroid Hormone Responsive (THRSP) using HepaRG (AID 2283536). The gist of the method:
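THRSP transcript quantified by Fluidigm qRT-PCR against three housekeeping genes after 48 h chemical exposure of HepaRG cells in serum-free induction medium; eight-point half-log series, top 100 uM, 0.5% DMSO vehicle, duplicate wells.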

Read-out in assay [15]: UDP glucuronosyltransferase (UGT1A1), UGT1A1 (gene 54658)
Nature of the assay: LTEA_HepaRG_UGT1A1: Life Technologies and Expression Analysis (LTEA) Assay for UDP glucuronosyltransferase (UGT1A1) using HepaRG (AID 2283538). The gist of the method: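 mRNA induction or loss of UGT1A1, by TaqMan qRT-PCR, in duplicate HepaRG wells after 48 h exposure to half-log dilutions topping at 100 uM; DMSO (0.5%) served as baseline.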

Read-out in assay [16]: UDP glucuronosyltransferase (UGT1A6), UGT1A6 (gene 54578)
Nature of the assay: LTEA_HepaRG_UGT1A6: Life Technologies and Expression Analysis (LTEA) Assay for UDP glucuronosyltransferase (UGT1A6) using HepaRG (AID 2283539). The method in brief:
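Expression was quantified by TaqMan qRT-PCR on Fluidigm arrays with ACTB/GAPDH/POLR2A normalization and bidirectional fitting against 0.5% DMSO. HepaRG cells (~100,000/well) were treated in duplicate for 48 h at eight half-log concentrations up to 100 uM in serum-free induction medium.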

Read-out in assay [17]: X-box binding protein 1 (XBP1), XBP1 (gene 7494)
Nature of the assay: LTEA_HepaRG_XBP1: Life Technologies and Expression Analysis (LTEA) Assay for X-box binding protein 1 (XBP1) using HepaRG (AID 2283540). The method in brief: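 XBP1 transcript by qRT-PCR (housekeeping-normalized: ACTB, GAPDH, POLR2A) after 48 h chemical treatment of HepaRG cells, 8-point half-log series topping at 100 uM, vehicle 0.5% DMSO. Gain and loss of signal fitted relative to DMSO.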

Read-out in assay [18]: Nuclear factor NF-kappa-B p105 subunit (Homo sapiens) (UniProt P19838)
Nature of the assay: LTEA_HepaRG_NFKB1: Life Technologies and Expression Analysis (LTEA) Assay for Nuclear Factor Kappa B Subunit 1 (NFKB1) using HepaRG (AID 2283521). The method in brief: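 Differentiated human HepaRG cells in serum-free induction medium with 0.5% DMSO were exposed for 48 h to eight half-log concentrations, top 100 uM, in duplicate. NFKB1 mRNA measured by Fluidigm TaqMan qRT-PCR, normalised to ACTB, GAPDH and POLR2A; bidirectional fit versus DMSO.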

Read-out in assay [19]: Cellular tumor antigen p53 (Homo sapiens) (UniProt P04637)
Nature of the assay: LTEA_HepaRG_TP53: Life Technologies and Expression Analysis (LTEA) Assay for Tumor Protein P53 (TP53) using HepaRG (AID 2283537). The gist of the method: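 Differentiated HepaRG cells in serum-free induction medium exposed 48 h in duplicate to 8 half-log concentrations, top 100 uM, 0.5% DMSO. TP53 mRNA by TaqMan qRT-PCR (Fluidigm), normalized to ACTB, GAPDH, POLR2A; fitted bidirectionally versus DMSO.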

Chain of Signal transducer and activator of transcription 3 (Homo sapiens) (P40763 whole entry, looked up): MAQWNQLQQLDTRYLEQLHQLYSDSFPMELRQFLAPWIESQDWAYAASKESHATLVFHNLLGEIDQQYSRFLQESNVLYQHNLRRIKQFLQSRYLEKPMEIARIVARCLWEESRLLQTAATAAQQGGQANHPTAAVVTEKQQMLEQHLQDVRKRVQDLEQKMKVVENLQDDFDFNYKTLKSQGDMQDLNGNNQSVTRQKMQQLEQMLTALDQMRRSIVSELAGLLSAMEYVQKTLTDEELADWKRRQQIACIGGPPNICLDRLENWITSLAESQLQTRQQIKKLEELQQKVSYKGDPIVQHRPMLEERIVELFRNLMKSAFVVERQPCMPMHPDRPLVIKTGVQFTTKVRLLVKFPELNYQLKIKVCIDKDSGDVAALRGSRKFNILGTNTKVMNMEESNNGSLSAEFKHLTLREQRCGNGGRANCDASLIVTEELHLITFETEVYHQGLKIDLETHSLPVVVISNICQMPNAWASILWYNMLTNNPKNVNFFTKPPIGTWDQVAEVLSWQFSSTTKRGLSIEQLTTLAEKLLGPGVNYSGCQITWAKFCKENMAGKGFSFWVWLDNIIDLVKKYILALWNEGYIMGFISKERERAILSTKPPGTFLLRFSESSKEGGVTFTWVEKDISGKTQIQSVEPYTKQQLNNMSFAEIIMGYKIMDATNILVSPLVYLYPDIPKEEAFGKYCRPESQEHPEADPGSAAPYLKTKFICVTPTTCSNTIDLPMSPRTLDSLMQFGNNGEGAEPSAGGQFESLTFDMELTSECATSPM
Chain of Nuclear factor erythroid 2-related factor 2 (Homo sapiens) (Q16236 whole entry, looked up): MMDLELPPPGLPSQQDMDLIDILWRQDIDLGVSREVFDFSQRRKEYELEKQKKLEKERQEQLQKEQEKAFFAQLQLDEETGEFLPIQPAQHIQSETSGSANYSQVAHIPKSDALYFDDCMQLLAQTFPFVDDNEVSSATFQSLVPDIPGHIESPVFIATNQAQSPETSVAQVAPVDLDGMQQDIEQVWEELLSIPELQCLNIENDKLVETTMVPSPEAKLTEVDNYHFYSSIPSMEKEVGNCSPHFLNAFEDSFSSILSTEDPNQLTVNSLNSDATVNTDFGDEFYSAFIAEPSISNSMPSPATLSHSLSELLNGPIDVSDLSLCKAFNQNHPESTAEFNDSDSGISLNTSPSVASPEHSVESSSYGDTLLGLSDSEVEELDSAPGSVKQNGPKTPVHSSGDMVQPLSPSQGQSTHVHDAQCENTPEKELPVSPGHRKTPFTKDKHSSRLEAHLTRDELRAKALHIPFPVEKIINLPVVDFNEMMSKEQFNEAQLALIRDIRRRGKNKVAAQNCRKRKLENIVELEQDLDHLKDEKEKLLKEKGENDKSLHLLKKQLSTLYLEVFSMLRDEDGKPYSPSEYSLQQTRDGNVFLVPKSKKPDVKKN
Chain of Nuclear factor NF-kappa-B p105 subunit (Homo sapiens) (P19838 whole entry, looked up): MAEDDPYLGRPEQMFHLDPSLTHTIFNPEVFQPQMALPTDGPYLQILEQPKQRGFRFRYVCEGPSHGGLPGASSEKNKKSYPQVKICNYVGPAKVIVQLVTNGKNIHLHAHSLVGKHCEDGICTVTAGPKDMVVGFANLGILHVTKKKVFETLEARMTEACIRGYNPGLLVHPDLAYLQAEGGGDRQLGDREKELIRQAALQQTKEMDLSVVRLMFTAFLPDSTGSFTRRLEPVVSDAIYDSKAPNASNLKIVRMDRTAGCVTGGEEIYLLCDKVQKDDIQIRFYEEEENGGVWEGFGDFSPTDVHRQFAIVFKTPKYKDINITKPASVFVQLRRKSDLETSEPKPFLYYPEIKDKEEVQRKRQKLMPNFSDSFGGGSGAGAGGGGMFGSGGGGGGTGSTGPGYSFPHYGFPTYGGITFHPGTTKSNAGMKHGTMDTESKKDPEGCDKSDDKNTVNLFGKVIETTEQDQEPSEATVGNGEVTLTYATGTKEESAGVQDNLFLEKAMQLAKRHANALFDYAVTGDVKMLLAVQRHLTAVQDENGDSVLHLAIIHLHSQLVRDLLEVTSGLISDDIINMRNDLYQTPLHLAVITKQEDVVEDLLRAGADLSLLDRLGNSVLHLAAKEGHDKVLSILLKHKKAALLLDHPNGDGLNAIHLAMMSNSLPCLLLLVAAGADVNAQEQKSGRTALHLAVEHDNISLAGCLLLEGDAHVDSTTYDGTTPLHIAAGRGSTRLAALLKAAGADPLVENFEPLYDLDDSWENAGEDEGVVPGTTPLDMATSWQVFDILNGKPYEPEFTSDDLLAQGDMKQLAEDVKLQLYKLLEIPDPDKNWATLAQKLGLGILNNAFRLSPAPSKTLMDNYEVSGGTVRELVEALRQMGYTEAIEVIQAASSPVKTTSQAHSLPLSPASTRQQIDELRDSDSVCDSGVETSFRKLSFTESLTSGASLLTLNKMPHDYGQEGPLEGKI
Chain of Cellular tumor antigen p53 (Homo sapiens) (P04637 whole entry, looked up): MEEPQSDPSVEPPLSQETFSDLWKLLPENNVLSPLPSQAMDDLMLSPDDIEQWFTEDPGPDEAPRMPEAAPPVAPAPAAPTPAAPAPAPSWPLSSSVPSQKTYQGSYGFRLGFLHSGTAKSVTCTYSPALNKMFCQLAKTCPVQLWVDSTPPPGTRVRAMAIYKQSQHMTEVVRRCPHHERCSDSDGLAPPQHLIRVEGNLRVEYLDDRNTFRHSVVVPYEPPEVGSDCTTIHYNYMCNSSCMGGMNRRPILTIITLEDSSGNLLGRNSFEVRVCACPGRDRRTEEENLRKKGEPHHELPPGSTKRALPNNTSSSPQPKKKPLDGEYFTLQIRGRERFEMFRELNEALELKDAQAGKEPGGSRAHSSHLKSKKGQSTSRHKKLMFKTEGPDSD

In the case of `OCCNCCO`, the call in assay [1], in assay [2], in assay [5], in assay [6], in assay [7] and in [8] was inactive. For the same compound, the outcome was “inactive” in assay [9]; “inactive” in assay [11]; “inactive” in assay [12]; “inactive” with TIMP1, TIMP1 (gene 7076); “inactive” in [13]; “inactive” in assay [14]. In [16], the call was inactive. Further, the AC50 in [3] is 50 µM (active); in assay [4], 50 µM (active); in assay [10], 21.9 µM (active); in assay [15] it was 9.92 µM (active); in assay [17], 50 µM (active).
For `CCCCCOC(C)=O`, the outcome in assay [18], in assay [1], in assay [2], in assay [3], in assay [4] and in assay [5] was inactive. Also, the result in assay [6], in assay [7], in [8], in assay [9], in [10] and in assay [12] was inactive. For the same compound, the outcome with TIMP1, TIMP1 (gene 7076) is “inactive”; in [13], “inactive”; in assay [15] it was “inactive”; in assay [16], “inactive”; in [17], “inactive”.
Turning to `CCc1cccc(CC)c1N`, the compound was called inactive in [1], in [2], in [3], in [4], in assay [5] and in assay [6]. For the same compound, the outcome in assay [7] was “inactive”; in assay [8] it was “inactive”; in assay [9] it was “inactive”; in [10], “inactive”; in assay [12], “inactive”; with TIMP1, TIMP1 (gene 7076) it was “inactive”. For the same compound, the compound was classed as inactive in assay [13], in assay [19], in [15], in assay [16] and in assay [17].
Regarding `CCN(CC)C(=S)SSC(=S)N(CC)CC`, the result in [18], in assay [1], in [2], in assay [3], in assay [4] and in [5] was inactive. In addition, the call in assay [6], in [7], in assay [8], in assay [9], in assay [11] and in [12] was inactive. For the same compound, the outcome with TIMP1, TIMP1 (gene 7076) is “inactive”; in [13], “inactive”; in assay [19], “inactive”; in assay [15], “inactive”; in assay [16], “inactive”; in assay [17], “inactive”.
